# “And” between values parts separate entries of the source, which are not always exact repeats. Identical values can stand only once. Values without a mark were called inactive. Records with an inconclusive call do not appear. A call without a number means that no potency is given here. The source made the active and inactive calls. Unless noted, calls come from the whole dose curve.
# Experiments:
# [1] = Nuclear factor erythroid 2-related factor 2/antioxidant responsive element (Nrf2/ARE) small molecule agonists: qHTS cell viability counter screen in human keratinocytes (AID 1919968; active = well fitted curve in the direction sought with a large enough effect in the repeat runs; an effect the other way counts as inactive or inconclusive; note: nearly all actives have a fitted effect of over 55% in size; note: potency is the fitted concentration of half-maximal effect)
# Method in brief: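 Cytotoxicity was multiplexed with the Nrf2/ARE luciferase assay in the same wells. Stably transfected HaCaT keratinocytes were treated with test compounds for 23 h at 37 C. Cell viability was then measured by CellTiter-Fluor fluorescence.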
# [2] = Nuclear factor erythroid 2-related factor 2/antioxidant responsive element (Nrf2/ARE) small molecule agonists: luciferase reporter gene qHTS assay in human keratinocytes (AID 1919969); note: nearly all actives have a fitted effect of over 35% in size; note: potency is the fitted concentration of half-maximal effect
# [3] = target: Gonadotropin-releasing hormone receptor (Homo sapiens) (UniProt P30968); test: Human gonadotropin-releasing hormone receptor (GnRHR) small molecule agonists, calcium flux assay in GnRHR-HEK293 cells (AID 1920063); note: nearly all actives have a fitted effect of over 35% in size
# Sequence of Gonadotropin-releasing hormone receptor (Homo sapiens) (P30968 whole entry, looked up): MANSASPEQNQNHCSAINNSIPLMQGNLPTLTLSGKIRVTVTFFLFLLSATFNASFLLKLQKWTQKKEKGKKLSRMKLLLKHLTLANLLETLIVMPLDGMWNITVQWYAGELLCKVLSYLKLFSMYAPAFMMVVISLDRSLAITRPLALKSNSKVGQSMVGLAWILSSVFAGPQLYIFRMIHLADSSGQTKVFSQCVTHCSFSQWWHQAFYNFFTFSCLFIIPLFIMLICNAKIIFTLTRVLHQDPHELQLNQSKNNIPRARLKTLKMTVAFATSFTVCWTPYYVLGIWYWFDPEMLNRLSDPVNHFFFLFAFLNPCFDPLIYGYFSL
# Method in brief: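 Agonist activity was measured as intracellular calcium flux in HEK293 cells engineered to stably express human GnRHR. After dye loading for 1 hour at 37 C, compounds in DMSO were added and fluorescence was followed for 3 minutes.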
# [4] = target: KiSS-1 receptor (Homo sapiens) (UniProt Q969F8); test: Human kisspeptin (KISS1R) small molecule agonists, calcium flux assay in KISS1R-HEK293 cells (AID 1920064; active = well fitted curve in the direction sought with a large enough effect in the repeat runs; an effect the other way counts as inactive or inconclusive)
# Sequence of KiSS-1 receptor (Homo sapiens) (Q969F8 whole entry, looked up): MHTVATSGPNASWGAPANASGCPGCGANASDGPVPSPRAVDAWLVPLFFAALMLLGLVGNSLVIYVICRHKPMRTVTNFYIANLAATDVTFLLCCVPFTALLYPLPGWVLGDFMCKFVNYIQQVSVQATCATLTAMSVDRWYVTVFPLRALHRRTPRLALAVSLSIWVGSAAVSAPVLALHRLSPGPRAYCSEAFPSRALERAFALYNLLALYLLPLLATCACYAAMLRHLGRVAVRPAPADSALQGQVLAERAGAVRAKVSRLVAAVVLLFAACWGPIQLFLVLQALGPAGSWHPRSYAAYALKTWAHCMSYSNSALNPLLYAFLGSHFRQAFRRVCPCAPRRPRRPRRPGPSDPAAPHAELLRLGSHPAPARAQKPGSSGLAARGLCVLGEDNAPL
# Method in brief: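 Agonist activity is monitored as intracellular calcium rise in engineered HEK293 cells carrying human KISS1R. Cells are dye-loaded for 1 h at 37 C before compound addition, and fluorescence is recorded for 3 min.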
# [5] = G protein-coupled receptor (GPCR) small molecule agonists, calcium flux assay: HEK293 wild type cell line counter screen (AID 1920065)
# Method in brief: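 Seed cells, incubate 18 h (37 C, 5% CO2); add calcium dye, 1 h at 37 C; pin-transfer compounds, ATP control or DMSO; read fluorescence 480/540 nm each second for 3 min.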
# [6] = p53 small molecule agonists, cell-based qHTS assay with human liver microsomes (AID 1963577);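 note: p53 response element beta-lactamase reporter cells with liver microsomes plus NADPH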
# Method in brief: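 In this qHTS, p53 response-element beta-lactamase cells receive test compound together with a microsome/NADPH activating system (0.5 mg/mL final each) and are incubated 16 h at 37 C before LiveBLAzer fluorescence detection.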
# [7] = p53 small molecule agonists, cell-based qHTS assay with human liver microsomes: qHTS cell viability counter screen (AID 1963579); note: nearly all actives have a fitted effect of over 45% in size
# Method in brief: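 Metabolically activated exposure: compounds, human liver microsomes and NADPH (0.5 mg/mL final apiece) were added to p53RE-bla cells seeded 5 h earlier, left 16 h at 37 C, and then assessed for viability by CellTiter-Glo luminescence.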
# [8] = p53 small molecule agonists, cell-based qHTS assay with rat liver microsomes: qHTS cell viability counter screen (AID 1963580); note: nearly all actives have a fitted effect of over 45% in size; note: potency is the fitted concentration of half-maximal effect
# Method in brief: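 Counter screen for cytotoxicity under metabolic activation: rat liver microsomes and NADPH, 0.5 mg/mL final each, added with compounds to p53RE-bla HCT-116 cells; 16 h at 37 C, then ATP luminescence read.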
# [9] = p53 small molecule agonists, cell-based qHTS assay: qHTS cell viability counter screen (AID 1963581); note: nearly all actives have a fitted effect of over 45% in size
# Method in brief: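 Viability was counter-screened in parallel with the p53 agonist reporter by measuring intracellular ATP luminescence in the same HCT-116 p53RE-bla wells after 16 h compound treatment at 37 C.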
# [10] = p53 small molecule agonists, cell-based qHTS assay (AID 1963582; active = well fitted activation curve with a large enough effect in the signal ratio in the repeat runs, not every such curve was filed as active; the % refers to the signal ratio)
# Method in brief: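 Cells carrying a p53-responsive bla reporter are treated with test compounds for 16 h at 37 C; beta-lactamase activity is then detected with LiveBLAzer B/G FRET substrate after 2 h at room temperature.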
# [11] = target: 5-hydroxytryptamine receptor 2A (Homo sapiens) (UniProt P28223); test: 5-hydroxytryptamine receptor 2A (HTR2A) small molecule agonists, cell-based qHTS assay (AID 1963587); note: nearly all actives have a fitted effect of over 30% in size; note: potency is the fitted concentration of half-maximal effect
# Sequence of 5-hydroxytryptamine receptor 2A (Homo sapiens) (P28223 whole entry, looked up): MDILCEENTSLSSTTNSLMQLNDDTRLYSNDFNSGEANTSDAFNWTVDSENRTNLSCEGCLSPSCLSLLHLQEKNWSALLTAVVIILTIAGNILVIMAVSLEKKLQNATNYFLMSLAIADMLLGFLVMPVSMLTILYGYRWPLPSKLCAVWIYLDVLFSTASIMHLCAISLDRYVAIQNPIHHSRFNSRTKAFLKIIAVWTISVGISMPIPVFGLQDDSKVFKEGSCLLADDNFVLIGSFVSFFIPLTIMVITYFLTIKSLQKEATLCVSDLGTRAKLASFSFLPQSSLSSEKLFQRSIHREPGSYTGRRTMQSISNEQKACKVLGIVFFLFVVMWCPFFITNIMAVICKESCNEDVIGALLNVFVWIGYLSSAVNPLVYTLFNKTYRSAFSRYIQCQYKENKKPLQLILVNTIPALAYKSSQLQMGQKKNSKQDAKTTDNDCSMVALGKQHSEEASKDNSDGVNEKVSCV
# Method in brief: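 HTR2A-CHO cells, plated 18 h at 37 C/5% CO2, dye-loaded 1 h at 37 C; compounds in DMSO added by pin tool (agonist mode). Intracellular calcium flux read as kinetic fluorescence on FDSS over 2 min at 1 s intervals.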
# [12] = target: Muscarinic acetylcholine receptor M1 (Homo sapiens) (UniProt P11229); test: Cholinergic receptor muscarinic 1 (CHRM1) small molecule agonists, cell-based qHTS assay (AID 1963589); note: nearly all actives have a fitted effect of over 35% in size
# Sequence of Muscarinic acetylcholine receptor M1 (Homo sapiens) (P11229 whole entry, looked up): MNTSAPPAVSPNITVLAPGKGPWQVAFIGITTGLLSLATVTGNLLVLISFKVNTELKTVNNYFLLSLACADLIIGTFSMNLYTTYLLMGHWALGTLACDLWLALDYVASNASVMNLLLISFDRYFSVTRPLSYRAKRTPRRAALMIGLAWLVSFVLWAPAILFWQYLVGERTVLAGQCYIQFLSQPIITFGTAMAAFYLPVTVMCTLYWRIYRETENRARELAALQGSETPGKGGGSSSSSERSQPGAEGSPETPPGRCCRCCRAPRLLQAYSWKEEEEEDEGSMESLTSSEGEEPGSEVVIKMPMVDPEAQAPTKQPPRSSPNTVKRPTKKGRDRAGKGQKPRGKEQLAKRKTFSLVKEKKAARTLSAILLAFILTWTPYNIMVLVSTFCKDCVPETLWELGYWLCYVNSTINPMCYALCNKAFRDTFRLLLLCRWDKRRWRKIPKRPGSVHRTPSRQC
# Method in brief: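 Cells were plated and incubated 18 h at 37 C/5% CO2, loaded with calcium dye for 1 h at 37 C, then treated with compounds in DMSO. Fluorescence was recorded kinetically at 1 sec intervals.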
# [13] = cAMP Responsive Elements (CRE) small molecule agonists, cell-based qHTS assay (AID 1963590)
# Method in brief: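 Cells carrying a CRE-driven beta-lactamase reporter (HEK 293T) are seeded, incubated overnight (18 h), and treated with test compounds for 3 h at 37 C; reporter activity is then detected with a FRET substrate after 2 h at room temperature.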
# [14] = cAMP Responsive Elements (CRE) small molecule antagonists, cell-based qHTS assay (AID 1963591; active = well fitted inhibition curve with a large enough effect in the signal ratio in the repeat runs, not every such curve was filed as active; the % refers to the signal ratio)
# Method in brief: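 Cells (CRE-bla HEK 293T, DMEM with 10% dialyzed FBS and 25 mM HEPES) are seeded and incubated 18 h. Compounds are added with NKH477 agonist at 0.25 uM final for 3 h, then FRET substrate for 2 h.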
# [15] = target: Beta-2 adrenergic receptor (Homo sapiens) (UniProt P07550); test: Adrenergic beta2 receptor (ADRB2) small molecule antagonists, cell-based qHTS assay (AID 1963592); note: series mostly up to about 92 µM; nearly all actives have a fitted effect of over 50% in size
# Sequence of Beta-2 adrenergic receptor (Homo sapiens) (P07550 whole entry, looked up): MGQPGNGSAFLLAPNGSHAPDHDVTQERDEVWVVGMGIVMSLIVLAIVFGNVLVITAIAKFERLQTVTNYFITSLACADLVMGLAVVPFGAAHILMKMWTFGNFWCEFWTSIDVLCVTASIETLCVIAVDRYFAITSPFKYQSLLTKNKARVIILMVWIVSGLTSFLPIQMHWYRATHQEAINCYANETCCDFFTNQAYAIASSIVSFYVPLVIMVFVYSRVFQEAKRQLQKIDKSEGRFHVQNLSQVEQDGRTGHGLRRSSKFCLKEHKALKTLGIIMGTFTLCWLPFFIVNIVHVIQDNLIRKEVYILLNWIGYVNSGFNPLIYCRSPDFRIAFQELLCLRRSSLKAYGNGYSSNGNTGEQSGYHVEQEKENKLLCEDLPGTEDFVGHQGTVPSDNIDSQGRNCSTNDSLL
# Method in brief: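 Assay format: CHO-ADRB2 cells, 18-20hr seeding at 37C/5% CO2, then compound plus 1nM isoproterenol agonist mix for 0.5hr RT. Homogeneous time-resolved fluorescence cAMP detection after 1hr, expressed as 665/615 nm ratio.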
# [16] = target: D(2) dopamine receptor (Homo sapiens) (UniProt P14416); test: Dopamine D2 receptor (DRD2) small molecule agonists, cell-based qHTS assay (AID 1963594); note: nearly all actives have a fitted effect of over 35% in size
# Sequence of D(2) dopamine receptor (Homo sapiens) (P14416 whole entry, looked up): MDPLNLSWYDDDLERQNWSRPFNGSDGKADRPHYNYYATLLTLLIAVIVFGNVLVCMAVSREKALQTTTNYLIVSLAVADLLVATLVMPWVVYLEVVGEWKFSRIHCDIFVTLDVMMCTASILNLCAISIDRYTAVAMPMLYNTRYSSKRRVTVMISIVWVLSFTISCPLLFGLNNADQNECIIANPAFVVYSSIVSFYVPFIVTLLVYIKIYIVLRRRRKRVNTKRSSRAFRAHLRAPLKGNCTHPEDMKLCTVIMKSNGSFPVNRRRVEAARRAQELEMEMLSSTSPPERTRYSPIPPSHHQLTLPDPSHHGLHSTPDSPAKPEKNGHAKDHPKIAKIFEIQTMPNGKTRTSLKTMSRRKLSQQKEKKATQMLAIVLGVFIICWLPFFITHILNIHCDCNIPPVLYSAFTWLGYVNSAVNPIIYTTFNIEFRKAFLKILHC
# Method in brief: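 HEK293 cells stably expressing DRD2 were cultured 24 h at 37 C, then given Ro20-1724 (0.1 mM final) and compounds for 10 min at room temperature. NKH477 (200nM) was then added for 30 min. cAMP was read by HTRF.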
# [17] = target: D(2) dopamine receptor (Homo sapiens) (UniProt P14416); test: Dopamine D2 receptor (DRD2) small molecule antagonists, cell-based qHTS assay (AID 1963595; active = well fitted inhibition curve with a large enough effect in the signal ratio in the repeat runs, with a control signal flat; the % refers to the signal ratio)
# Method in brief: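 Antagonist mode in DRD2-HEK293 cells: after compound addition with 0.1 mM Ro20-1724, cells received quinpirole (12 nM) and NKH477 (200 nM) for 30 min at room temperature; HTRF cAMP read after 1 h detection.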
# [18] = target: 5-hydroxytryptamine receptor 2A (Homo sapiens) (UniProt P28223); test: 5-hydroxytryptamine receptor 2A (HTR2A) small molecule antagonists, cell-based qHTS assay (AID 1963586); note: nearly all actives have a fitted effect of over 45% in size; note: potency is the fitted concentration of half-maximal effect
# Method in brief: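 CHO cells stably expressing human HTR2A were plated for 18 h at 37 C, then loaded with calcium dye for 1 h. Compounds were preincubated 5 min at room temperature before DOI (4 nM solution) was added. Kinetic fluorescence was read for 3 min.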
# [19] = target: Muscarinic acetylcholine receptor M1 (Homo sapiens) (UniProt P11229); test: Cholinergic receptor muscarinic 1 (CHRM1) small molecule antagonists, cell-based qHTS assay (AID 1963588); note: nearly all actives have a fitted effect of over 40% in size
# Method in brief: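 Compounds were tested at 15 concentrations in three independent runs. Dye-loaded CHRM1-CHO cells were exposed 5 min at room temperature before stimulation by acetylcholine added at 50nM. Intracellular calcium was read kinetically on FDSS for 3 min.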
# [20] = target: Beta-2 adrenergic receptor (Homo sapiens) (UniProt P07550); test: Adrenergic beta2 receptor (ADRB2) small molecule agonists, cell-based qHTS assay (AID 1963593);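 note: CHO cells stably overexpressing human ADRB2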
# Method in brief: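 CHO cells stably over-expressing ADRB2 were plated overnight at 37C, then dosed with compounds plus a stimulation mix containing 100uM IBMX and 25uM Ro-20-1724 for 0.5hr at room temperature. cAMP was measured by HTRF competition, 1hr.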
smiles,measurement,setting,value
CCC(C)S (stereo not drawn),"activity change, negative = cytotoxicity",[1],-0.322% [at 3.27 µM]
same,"activity, positive = activation",[2],-3.8% [at 3.27 µM]
same,activity change,[3],"-0.606% [at 2.04 µM, active compounds read high]"
same,activation,[4],1.34% [at 2.72 µM]
same,activation,[5],0.0986% [at 2.04 µM]
same,activation,[6],0.369% [at 2.33 µM]
same,"activity change, negative = cytotoxicity",[7],2.56% [at 2.33 µM]
same,"activity change, negative = cytotoxicity",[8],2.16% [at 2.33 µM]
same,"activity change, negative = cytotoxicity",[9],10.6% [at 2.33 µM]
same,activation,[10],-0.925% [at 2.33 µM]
same,activation,[11],0.646% [at 2.65 µM]
same,activation,[12],0.317% [at 2.72 µM]
same,activation,[13],-0.121% [at 3.27 µM]
same,"activity change, negative = inhibition",[14],-3.11% [at 3.27 µM]
same,"activity change, negative = inhibition",[15],-1.77% [at 3.27 µM]
same,activation,[16],5.57% [at 3.27 µM]
same,"activity change, negative = inhibition",[17],2.46% [at 3.28 µM]
Cc1cc(C)c(C(=O)O)c(C)c1,Potency,[1],inactive
same,Potency,[2],inactive
same,Potency,[3],inactive
same,Potency,[4],inactive
same,Potency,[5],inactive
same,Potency,[6],inactive
same,Potency,[7],inactive
same,Potency,[8],inactive
same,Potency,[9],inactive
same,Potency,[10],inactive
same,Potency,[18],inactive
same,Potency,[11],inactive
same,Potency,[19],inactive
same,Potency,[12],inactive
same,Potency,[14],inactive
same,Potency,[15],inactive
same,Potency,[20],inactive
same,Potency,[16],inactive
same,Potency,[17],inactive
CC(C)(C)c1ccc(O)c(C(C)(C)C)c1,Potency,[1],27.2 µM (active) and 43.3 µM (active)
same,Potency,[2],9.65 µM (active) and 61.1 µM (active)
same,Potency,[3],inactive
same,Potency,[4],inactive
same,Potency,[5],inactive
same,Potency,[6],inactive
same,Potency,[8],45.8 µM (active)
same,Potency,[9],inactive
same,Potency,[10],inactive
same,Potency,[18],23.7 µM (active)
same,Potency,[11],34.5 µM (active) and 27.5 µM (active)
same,Potency,[12],inactive
same,Potency,[15],inactive
same,Potency,[16],inactive
CCC(=O)OC/C=C(\C)CCC=C(C)C,Potency,[1],inactive
same,Potency,[2],inactive
same,Potency,[3],inactive
same,Potency,[4],inactive
same,Potency,[5],inactive
same,Potency,[6],inactive
same,Potency,[8],inactive
same,Potency,[9],inactive
same,Potency,[10],inactive
same,Potency,[18],inactive
same,Potency,[11],inactive
same,Potency,[19],inactive
same,Potency,[12],inactive
same,Potency,[13],inactive
same,Potency,[14],inactive
same,Potency,[15],inactive
same,Potency,[16],inactive
same,Potency,[17],inactive

# Source: PubChem BioAssay (Tox21)
